# AHR act = activates the human aryl hydrocarbon receptor; AHR-responsive luciferase reporter cells, luminescence; activation, % at 5 µM; 2.5% of 320,000 active; AID 2796; in the data active = activation above about 47%;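 note: 0% = vehicle wells and 100% = reference agonist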
# Target sequence (P35869 whole entry, looked up): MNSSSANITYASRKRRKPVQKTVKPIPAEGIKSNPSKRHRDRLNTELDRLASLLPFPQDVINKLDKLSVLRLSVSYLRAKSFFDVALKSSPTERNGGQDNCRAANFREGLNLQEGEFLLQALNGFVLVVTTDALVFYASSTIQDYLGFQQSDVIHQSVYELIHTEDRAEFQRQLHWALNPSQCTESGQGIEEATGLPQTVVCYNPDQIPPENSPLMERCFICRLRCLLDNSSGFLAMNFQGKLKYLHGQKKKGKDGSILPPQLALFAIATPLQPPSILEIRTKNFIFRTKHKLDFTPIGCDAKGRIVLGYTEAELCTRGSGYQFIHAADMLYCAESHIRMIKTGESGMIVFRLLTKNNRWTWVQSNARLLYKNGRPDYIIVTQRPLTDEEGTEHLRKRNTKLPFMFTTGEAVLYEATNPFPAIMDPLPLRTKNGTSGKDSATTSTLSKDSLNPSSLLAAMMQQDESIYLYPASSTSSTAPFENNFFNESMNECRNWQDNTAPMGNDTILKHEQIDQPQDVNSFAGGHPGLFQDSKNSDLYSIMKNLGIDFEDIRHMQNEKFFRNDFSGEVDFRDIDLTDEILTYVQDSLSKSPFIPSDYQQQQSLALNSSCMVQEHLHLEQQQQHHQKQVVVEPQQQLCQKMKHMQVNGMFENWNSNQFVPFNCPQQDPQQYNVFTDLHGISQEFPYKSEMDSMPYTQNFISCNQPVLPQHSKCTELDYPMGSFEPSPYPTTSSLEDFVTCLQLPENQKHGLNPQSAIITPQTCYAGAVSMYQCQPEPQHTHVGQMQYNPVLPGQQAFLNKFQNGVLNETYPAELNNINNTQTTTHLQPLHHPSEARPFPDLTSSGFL
# Wnt act = activators of Wnt/beta-catenin signaling; Wnt/beta-catenin reporter cell assay, activator, plate reader; activation, % at 9.35 µM; 1.2% of 300,000 active; in the data active = activation above about 30%, passing the limit was not always enough; inconclusive = no clear call, values can overlap the other calls;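 note: 0% = neutral control wells and 100% = positive control wells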
# GAA850 FXN act = frataxin GAA850 promoter activation | 0.56% of 360,000 active | HEK293 lucGAA850 FXN promoter luciferase reporter, 24 h; percent of 10 µM SAHA response | activation, % at 6 µM | AID 540364;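 active = activation above the average of all compounds screened plus 3 SD, cutoff fixed separately per campaign, cut at about 7.5% in these data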;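 note: 0% = DMSO wells and 100% = 10 µM SAHA wells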
# MITF TRPM1 HTS = MITF TRPM1 promoter activation in melanoma cells. 0.75% of 300,000 active. SK-MEL-5 TRPM1-promoter luciferase, 24 h; % of positive control, neutral wells = 0. AID 588334. activation, % at 12.5 µM;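 active = mean activation of at least 80% with every replicate also reaching 80%; inconclusive = mean reaches 80% but some replicate falls short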;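 note: 0% = neutral control wells and 100% = parthenolide positive control wells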
# esBAF inh = inhibitors of esBAF chromatin remodeling in mouse ES cells. Bmi1-luciferase knock-in reporter, 24 h; 100% = twice the neutral-well signal. reporter increase, % at 12.5 µM. 2% of 350,000 active; in the data active = activation above about 40%; inconclusive = no clear call, values can overlap the other calls;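 note: 0% = median of the plate's neutral control wells and 100% = double that signal; a rise in the Bmi1 reporter signal indicates esBAF inhibition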
# GAA30 FXN cntr = GAA30 FXN promoter activation counter-screen; shares compounds with GAA850 FXN act; HEK293 lucGAA30 FXN promoter luciferase, 24 h; DMSO = 0%, 5 µM ipriflavone = 100%; activation, % at 6 µM; 66% of 1,900 active;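 active = mean activation above the mean of solvent-only control wells plus 3 SD, cut at about 22% in these data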;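 note: counterscreen of GAA850 promoter hits where activity marks nonselective or luminescence artifacts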
# GAA850 confirm = confirmation of GAA850 frataxin (FXN) promoter activators; shares compounds with GAA850 FXN act; HEK293 lucGAA850 FXN promoter luciferase reporter, 24 h; 100% = activation by SAHA; activation, % at 6 µM; 86% of 1,900 active; AID 588351;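 active = mean activation above a set limit taken from the primary screen, cut at about 8% in these data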;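 note: 0% = DMSO wells and 100% = 10 µM SAHA wells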
# * = called active by the depositor; ? = inconclusive; · = no result given; ! = not active in a repeat. In the library only some 4.2% were active in any assay of this set; here they are far more common.
SMILES,AHR act,Wnt act,GAA850 FXN act,MITF TRPM1 HTS,esBAF inh,GAA30 FXN cntr,GAA850 confirm
COc1cc(CNc2ccc3[nH]c(=O)[nH]c3c2)ccc1OCc1ccccc1F,-1,0,7.7*,26,47*,33*,20*
CC(Nc1cc(N2CCOCC2)ccc1[N+](=O)[O-])c1ccccc1 (stereo unspecified),2,·,8.8*,-2,·,34*,15*
COc1ccc(CC(C)NCC(O)c2ccc(O)c(NC=O)c2)cc1 (stereo unspecified),·,-5,8.0*!,3,-4,16,27*
C[C@H]1CCCCO[C@H](CN(C)C(=O)CCCN(C)C)[C@@H](C)CN([C@@H](C)CO)C(=O)c2cc(NC(=O)c3ccncc3)ccc2O1,·,·,·,·,2,·,·
Cc1cc(C(=O)Nc2cccc3c2O[C@@H](CN(C)C(=O)Nc2c(C)noc2C)[C@@H](C)CN([C@@H](C)CO)C3=O)n(C)n1,·,·,·,·,-5,·,·
Cc1cc2nc3ccc(N(C)C)cc3nc2cc1N,11,29,7.8*,·,-61,119*,34*
COc1cccc(/C=N/NC(=O)CCCC(=O)Nc2ccc(Br)cc2)c1,14,-2,-1,4,·,·,·
COC(=O)c1c(NC(=O)CCC(=O)O)sc(Cc2ccccc2)c1C,-1,7,1,0,·,·,·
Cc1ccc(S(=O)(=O)N[C@H]2CC[C@H](CCn3cc(C(C)C)nn3)O[C@H]2CO)cc1,·,·,·,·,3,·,·
O=C(NCCCN1CCOCC1)c1cc(-c2ccccc2)on1,11,16,17*,3,11,101*,56*
CCN(C(=O)c1ccco1)c1nc(-c2ccc(OC)cc2)cs1,5,21,8.3*,·,81*,110*,37*
CN(C)/C=C(\C#N)c1nc2ccccc2[nH]1,4,6,-2,27,13,·,·
CCNC(=O)C[C@@H]1CC[C@@H](NC(=O)C2CC2)[C@H](CO)O1,·,·,·,·,-4,·,·
COc1ccccc1NC(=O)CC1C(=O)NCCN1C(=O)Nc1ccccc1 (stereo unspecified),-2,·,8.0*,3,-3,18,8.0*
C[C@@H]1CN([C@H](C)CO)S(=O)(=O)c2ccc(-c3cccnc3)cc2O[C@H]1CN(C)Cc1cccnc1,·,·,·,·,1,·,·
Fc1cccc(/C=N/Nc2cc(N3CCOCC3)ncn2)c1,19,26,9.3*,98*,26,127*,99*
Cc1ccc(S(=O)(=O)N2CCC(=O)N(CCOC(=O)Nc3cccc(Cl)c3)CC2)cc1,4,4,9.4*,20,23,42*,19*
COc1ccc(S(=O)(=O)N(C)C[C@@H]2Oc3ncc(C#Cc4ccccc4)cc3C(=O)N([C@H](C)CO)C[C@@H]2C)cc1,·,·,·,·,-7,·,·
COC(=O)c1sc(NC(=O)c2ccc(C)o2)nc1C,25,26,6,49,·,·,·
Cc1cccc(NC(=O)c2cccc(NC(=O)c3ccccc3)c2)n1,34,2,1,21,3,·,·
Cc1cc(C)n2cc(CSc3nc4ccccc4s3)nc2n1,26,·,7.7*,42,·,98*,30*
O=S1(=O)N=C(Nc2ccc(N3CCOCC3)c(Cl)c2)c2ccccc21,9,25,8.4*,76,·,103*,34*
C=CC(=O)Oc1ccc(N2Cc3ccccc3C2=O)cc1,-2,·,8.0*,·,·,32*,4
NC(=O)c1c(NC(=O)c2ccccc2)sc2c1CCc1ccccc1-2,31,·,7.7*,35,·,95*,35*
CCn1c(SCC(=O)NCCc2ccc(OC)c(OC)c2)nc2c([nH]c3ccccc32)c1=O,·,-1,14*,·,3,26*,8.2*
SMILES,AHR act,Wnt act,GAA850 FXN act,MITF TRPM1 HTS,esBAF inh,GAA30 FXN cntr,GAA850 confirm
C[C@H]1CN([C@@H](C)CO)C(=O)Cc2cc(NC(=O)CCN3CCOCC3)ccc2O[C@H]1CN(C)C(=O)Nc1cccc2ccccc12,·,·,·,·,-3,·,·
CN(Cc1ccccc1)c1nc(N)c([N+](=O)[O-])c(Nc2cccc(F)c2)n1,48*,·,9.6*,·,-3,27*,17*
O=S(=O)(N[C@H]1CC[C@@H](CCn2cc(C3(O)CCCC3)nn2)O[C@@H]1CO)c1ccccc1,·,·,·,·,-3,·,·
N#C/C(=C\c1ccc[nH]1)C(=O)c1ccccc1,-4,3,1,19,0,·,·
O=C(Nc1ccc(Br)cc1Cl)c1ccc2c(=O)n3c(nc2c1)CCC3,11,15,7.9*,?,·,88*,23*
O=C(Nc1ccc(F)cc1)N1C[C@H]2[C@@H](c3ccccc31)[C@H](CO)N2C(=O)Cc1ccncc1,·,·,·,·,1,·,·
CCOC(=O)c1ccc(NC(=O)c2ccccc2)cc1,1,19,8.0*,114*,36,79*,33*
CC(CC(=O)Nc1nc2ccccc2[nH]1)n1ccnc1 (stereo unspecified),30,-1,1,-8,-6,·,·
C[C@@H]1C[C@@H]2OC(=O)[C@]3(C)[C@H]2[C@@H](OC3(C)O)[C@]2(C)C(=O)C=C[C@H]12 (stereo partly specified),0,11,7,4,-3,·,·
CC(C)C#Cc1cnc2c(c1)C(=O)N([C@H](C)CO)C[C@H](C)[C@@H](CN(C)C(=O)c1cccnc1)O2,·,·,·,·,-19,·,·
COc1ccc(NC(=O)C2C(=O)NC3(C)CC2c2ccccc2O3)cc1 (stereo unspecified),0,·,13*,8,-4,21,7
CC(=O)Oc1ccc(C(=O)Cc2ccccn2)c(O)c1,0,·,11*,-3,1,23*,12*
COc1ccc2nc(NC(C)=O)sc2c1,6,?,2,39,32,·,·
Cc1sc(NC(=O)C2C3CCC(O3)C2C(=O)O)nc1-c1ccc(CC(C)C)cc1 (stereo unspecified),4,24,13*,28,·,62*,26*
Cc1cnc(N=Nc2ccccc2)[nH]1,·,-4,7.7*,35,31,101*,28*
COc1ccc(Nc2cnn(-c3nc4ccccc4s3)c(=O)c2Cl)cc1,16,-11,20*,32,·,31*,39*
CN1[C@@H]2c3ccc(-c4ccc(F)cc4)c(=O)n3C[C@H]1[C@H](CO)[C@H]2C(=O)NC1CCCCC1,·,·,·,·,-3,·,·
CCOC(=O)c1ccc(NC(=O)c2nc(S(=O)(=O)Cc3ccccc3)ncc2Cl)cc1,3,-9,16*,-78,-41,-40,-27
Cc1ccc(O)c(NC(=O)c2cc(-c3cccs3)on2)c1,-2,-12,9.9*,122*,52*,87*,47*
CNC[C@@H]1Oc2ncc(C#Cc3cccc(OC)c3)cc2C(=O)N([C@@H](C)CO)C[C@@H]1C,·,·,·,·,4,·,·

# Screening data: PubChem BioAssay, several laboratories
